The text below walks through data of ChEMBL document CHEMBL3988442, “University of Dundee, Small-Polar-MMV Screening Library” (2021).

The structures appear in SMILES notation. Screen size: about 38,000 compounds; about 1,200 (3.2%) showed an effect of 50% or more. The median lay at about -58%. What follows is part of a selection rich in strong results, with near analogues and random picks from the rest.

The subject of this experiment is Plasmodium falciparum. In words: Calibr Malaria Delayed Death Assay SOP. In kind it is functional, organism-based. The settings on record: concentration 4.99e-06 (unit not given; other assays of the set use mol/L). Also noted: scale not given: in the data most compounds retested in dose-response had high values.
Regarding `Cc1ccc2c(c1)OCCCC2NC1CCN(C)CC1` (configuration not stated), the “Percent Effect” value is on record as 47.45%.

With `CN1CCN(c2ccc(NC(=O)c3ccoc3)c(C(F)(F)F)c2)CC1`, the “Percent Effect” value is recorded as -45.74%. To `COCCn1cc(CC(=O)Nc2cc(C)n(C)n2)c2ccccc21` belongs -50.35%.

Turning to `CC(C)c1cc(Br)ccc1NC(=O)NC(C)(CO)CO`, the “Percent Effect” value is given as -72.51%. To `CC(=O)NC[C@@H]1C=C(C)[C@H](CC(=O)NCCN(C)C)C[C@H]1C(C)C` belongs -26.76%; to `c1coc(CN2CCc3ncnc(C4CCOC4)c3CC2)c1` (configuration not stated), -48.34%; to `COCCN1CCC(NCc2cccc(C)c2)C1` (configuration not stated), -16.89%.

Regarding `CSC1(CNC(=O)NC(C)c2ccc(F)cc2)CCOCC1` (configuration not stated), the “Percent Effect” value is recorded as -168.4%. To `CC(=O)Nc1ccc2nc(CN(C)Cc3noc(C)n3)ccc2c1` belongs -81.21%; to `Cc1cc(Cl)cc(C)c1CNC1CCN(CC(=O)N(C)C)CC1`, 52.71%; to `CC(C)Oc1ncnc2c1CCN(Cc1ccoc1)CC2.O=C(O)C(F)(F)F`, 29.43%. To `COCC1CC2(CCN(Cc3ccco3)CC2)CN1C(C)C.O=C(O)C(F)(F)F.O=C(O)C(F)(F)F` (configuration not stated) belongs 63.6%; to `CCOCCNCC1CCN(CCO)CC1`, -86.72%. With `CC(C)c1nccn1C1CCCN(C(=O)c2nccnc2N)C1` (configuration not stated), the “Percent Effect” value is reported as -27.69%. For the compound `Cc1cccc(COC2COC3(CCN(S(C)(=O)=O)CC3)C2)n1.O=C(O)C(F)(F)F` (configuration not stated), the “Percent Effect” value is -59.75%. To `COc1cccc(N2CCN(Cc3ccc4ccn(C)c4c3)CC2=O)c1` belongs -24.12%; to `CN1CCn2c(-c3ccccc3)cnc2C12CCN(CC1CC1)CC2.O=C(O)C(F)(F)F.O=C(O)C(F)(F)F.O=C(O)C(F)(F)F`, 80.28%. To `COc1cccc(CNCc2ccc(F)c(Cl)c2)c1O` belongs 79.38%.

For the compound `CCc1cnc(CN(C)C2CCN(CCCNS(C)(=O)=O)C2)o1` (configuration not stated), the “Percent Effect” value came to -33.46%. With `O=C(O)C(F)(F)F.O=C(O)C(F)(F)F.O=C(O)C(F)(F)F.O=C(c1ccncc1)N1CCN(Cc2cccnc2)c2ncccc2C1`, the “Percent Effect” value is listed as -102.4%. To `Cc1ccc(-c2n[nH]cc2CNCC2CCS(=O)(=O)C2)o1` (configuration not stated) belongs -9.681%; to `CCc1cnc(N)nc1N[C@@H](C)c1ncccc1C`, 2.334%; to `CCn1nnc2c1C(COC)CN(C(=O)Cc1ccccn1)C2` (configuration not stated), -16.62%.

Turning to `CCc1nc(CN(C)CC(=O)OC(C)(C)C)cs1`, the “Percent Effect” value is on record as -47.19%. To `COc1cccc(CCC(=O)N2CCCCC2Cn2cccn2)c1` (configuration not stated) belongs -142.5%.

`Cc1csc(N2CCCN(C(=O)Cc3ccc(C)s3)CC2)n1`: the “Percent Effect” value is on record as -98.4%. To `CC(Cn1cncn1)NCCN1CCc2ccccc21` (configuration not stated) belongs -79.84%.

On to `COc1ccccc1-c1ncc(CN2CCCC[C@H](N(C)C)C2)s1`, for which the “Percent Effect” value is 69.91%. To `CCN1CCN(C2CCN(Cc3nnc(C4CC4)o3)CC2)C1=O` belongs -106.8%; to `CC(C)C(=O)N1CCC2(CN(CC3CCCC3)C2)C1.O=C(O)C(F)(F)F`, -72.67%. In the case of `CC(NCc1ccc(OCC(N)=O)cc1)c1ccc(Cl)c(Cl)c1.Cl` (configuration not stated), the “Percent Effect” value is 2.26%.

Turning to `CC(C(=O)N1CCc2sccc2C1)N1CCC(N2CCCC2)CC1` (configuration not stated), the “Percent Effect” value is 51.04%. To `CC1c2cccn2CCN1C(=O)CCc1nc(-c2ccccc2)no1` (configuration not stated) belongs -13.83%; to `COCCn1ccc2c(C(=O)Nc3nc4c(s3)CCC4)cccc21`, -233.3%. To `CC(C(=O)Nc1cccc(Cl)c1SC(F)F)S(C)(=O)=O` (configuration not stated) belongs -87.5%; to `CN1CCC(N(C)C(=O)Nc2ccc(Cl)cc2)CC1`, -68.4%; to `O=C(NCCc1ccccc1)NCCN1CCC(c2cccs2)CC1`, 76.7%. To `O=S(=O)(Cc1ccccc1F)NCCCN1CCCCC1` belongs 18.19%. With `Cn1nc(CN2CCCCC2)c2c1CN(C(=O)c1ccoc1)C2`, the “Percent Effect” value was 14.54%.

As for `Cc1cccc(CN2C(=O)C[C@H]3[C@@H]2CCN3Cc2ccccn2)n1.O=C(O)C(F)(F)F.O=C(O)C(F)(F)F.O=C(O)C(F)(F)F`, the “Percent Effect” value is -25.52%. To `CCN1CCN(c2ccc(F)cc2C(C)NCc2ccccn2)CC1` (configuration not stated) belongs 85.11%. In the case of `O=C(NC[C@@H]1CCCO1)c1cccnc1N1CCCC1c1ccccn1` (some centres not stated), the “Percent Effect” value is -159.2%.

Consider `NC(=O)COc1ccc(CN2CCNC(C(=O)NC3CC3)C2)cc1Cl` (configuration not stated), for which the “Percent Effect” value is -16.07%.

With `O=C(O)C(F)(F)F.O=C(O)C(F)(F)F.O=C1NC2(CCN(Cc3ccoc3)CC2)CC1c1ccncc1` (configuration not stated), the “Percent Effect” value is -15.5%. To `O=S(=O)(NCC(O)c1ccoc1)c1ccc(Br)s1` (configuration not stated) belongs -179.3%; to `CC(=O)NCC1CCCN(Cc2nc(Cc3ccccc3F)no2)C1` (configuration not stated), -62.96%. To `CS(=O)(=O)N1C[C@@H]2CC[C@H](C1)N(C/C=C/c1ccc(F)cc1)C2` belongs -47.28%.
